ELG1 genotoxic = induces genotoxicity in HEK293T cells with luciferase-tagged ELG1; Potency, µM (series often up to 46 µM), for the others: at the top dose activity change, positive = activation, most hits filed as activators; actives 1.3% (n = 330,000); HEK293T ELG1-luciferase reporter, luminescence, 16 h; also: % of control where 0% means no effect; nearly all actives have a fitted effect of over 60% in size
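DMSO vehicle served as control against compound-treated ELG1-luciferase HEK293T cells; exposure lasted 16 hr at 37 °C and 5% CO2, followed by ONE-Glo luminescence detection after 30 min.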
SMN2 splice enh = SMN2 splice variant enhancement; HEK293 SMN2-luciferase splicing reporter, luminescence, 30-36 h; Potency, µM (highest dose often 46.1 µM), for inactives: at the highest dose activity change, positive = activation, hits mostly activators; actives 2.8% (n = 210,000); AID 1458; also: % of control where 0% means no effect; nearly all actives have a fitted effect of over 55% in size
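HEK293 cells carry an SMN2 […]–luciferase reporter in which exon 7 inclusion puts luciferase in frame. Cells were plated 10-12 h before compound addition, then incubated 30-36 h at 37C. ONE-Glo luminescence was read; sodium butyrate at 4.5 mM final served as control.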
ELG1 DNA repair = inhibitors of ELG1-dependent DNA repair in HEK293T cells; AID 504467; actives 2.3% (n = 330,000); Potency, µM (highest dose often 46.1 µM), for inactives: top-dose activity change, negative = inhibition, hits mostly inhibitors; HEK293T ELG1-luciferase reporter, luminescence, 16 h; DNA damage induced by 5-fluorouridine; also: % is scaled to controls: 0 for no effect and ±100 for the full control effect; nearly all actives have a fitted effect of over 55% in size
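In this reporter screen, reduction of luminescence relative to DMSO vehicle indicated activity. Compounds and 5-fluorouridine were added together to 2,000 cells per well, incubated for 16 hr at 37 °C, then developed with ONE-Glo.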
FLuc modulator = inhibits or activates purified firefly luciferase, miR-21 counter-screen; P08659; purified FLuc, Km substrates, luminescence inhibition; Potency, µM (doses to about 57.5 µM), for inactives: at the highest dose activity change, negative = inhibition, usual class: inhibitors; actives 6.9% (n = 360,000);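 also: plate controls were vehicle for no effect and reference inhibitor for full effect; nearly all actives have a fitted effect of over 55% in size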
Target sequence (P08659 whole entry, looked up): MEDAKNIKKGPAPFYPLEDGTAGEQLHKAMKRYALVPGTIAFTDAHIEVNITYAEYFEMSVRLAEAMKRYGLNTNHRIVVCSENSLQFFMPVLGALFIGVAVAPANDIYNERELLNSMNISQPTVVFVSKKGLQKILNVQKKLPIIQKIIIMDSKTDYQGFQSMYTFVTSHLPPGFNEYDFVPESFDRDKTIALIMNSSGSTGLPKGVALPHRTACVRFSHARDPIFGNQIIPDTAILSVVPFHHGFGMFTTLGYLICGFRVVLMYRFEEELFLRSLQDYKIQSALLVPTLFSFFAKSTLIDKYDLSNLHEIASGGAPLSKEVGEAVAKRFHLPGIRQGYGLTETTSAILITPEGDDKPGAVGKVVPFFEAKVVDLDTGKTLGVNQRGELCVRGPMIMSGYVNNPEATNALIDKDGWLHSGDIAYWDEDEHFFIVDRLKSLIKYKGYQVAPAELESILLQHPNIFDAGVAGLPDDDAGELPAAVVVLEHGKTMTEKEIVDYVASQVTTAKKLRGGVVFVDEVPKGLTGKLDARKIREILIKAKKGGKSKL
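Purified P. pyralis luciferase, 10 nM final, with Km-level 10 uM D-luciferin and 10 uM ATP in 50 mM Tris acetate pH 7.5, 10 mM Mg acetate, 0.01% Tween-20, 0.05% BSA; 6-point qHTS titration about 60 µM downward; luminescence read.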
Rab9 promoter act = activates the Rab9 promoter; actives 2.8% (n = 320,000); Huh7 Rab9 promoter-luciferase reporter, luminescence, 24 h; Potency, µM (doses to about 9.22 µM), without a hit: top-dose activation, negative = inhibition, hits mostly activators; also: % of control where 0% means no effect; nearly all actives have a fitted effect of over 60% in size
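Luminescence from Amplite-detected luciferase (10 minutes, ambient) reports Rab9 promoter activation. Before that, stable Rab9-luciferase Huh7 cells (1500/well, reduced-serum OP-MEM I plus 10% FBS) were exposed to compound for 24 hours at 37C.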
NPC1 prom act = activates the NPC1 promoter. actives 2.4% (n = 320,000). Potency, µM (titrated, usually from 9.22 µM), for inactives: top-dose activation, most hits filed as activators. AID 485313. Huh7 NPC1 promoter luciferase reporter, 24 h; also: % of control where 0% means no effect; nearly all actives have a fitted effect of over 60% in size
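Huh7 cells stably carrying NPC1 promoter–luciferase, plated in Opti-MEM with 10% FBS for 2 h, were exposed to compound in DMSO for 24 h at 37 °C; luciferase reagent was added for 10 min and luminescence read.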
* hit, by the source's call; ? = inconclusive; / = no result given. Only some compounds are listed: those with a hit (about 9.2% of all), similar ones and a draw of the others. Calls follow the shape of the dose curve; as a rule, active = well fitted curve in the direction sought with a large enough effect; inconclusive = small, poorly fitted or top-dose-only effect, or another doubt; inactive = no such curve, though single readings can be large; an effect the other way counts as inactive or inconclusive. Potency is read from the fitted curve at half-maximal effect.

SMILES | ELG1 genotoxic | SMN2 splice enh | ELG1 DNA repair | FLuc modulator | Rab9 promoter act | NPC1 prom act
Nc1ccc(Cl)c(S(=O)(=O)Nc2ccc(Cl)cc2)c1 | -2.9% | / | 0.0% | -1.0% | -3.7% | -0.3%
O=S(=O)(Nc1ccccc1)c1ccc(NS(=O)(=O)c2c(F)cccc2F)cc1 | 0.3% | / | -6.1% | -0.7% | 0.9% | 11.9%
CCOC(=O)c1ccc(NC(=O)N2CCCCC2)cc1 | 10.3µM* | ? | ? | 13.5µM* | 3.16µM* | 2.51µM*
O=C(COc1ccc2c(c1)OCO2)Nc1ccc2c(c1)oc1ccccc12 | 5.2% | / | 19.2% | -1.7% | 12.1% | 9.4%
COc1ccccc1Sc1nc(-c2ccccn2)ncc1OC | -11.0% | -81.4% | 23.1µM* | -1.3% | -2.6% | 19.0%
FCCCOc1ccc(-c2ccnc(-c3ccccc3)n2)cc1 | -1.4% | -8.3% | ? | 12µM* | 19.9% | 10.6%
c1ccc2c(Cn3nnc4ccccc43)cccc2c1 | 2.2% | 5.1% | -1.6% | 2.3% | -4.6% | 0.8%
Cn1c(=O)c2c(nc(CN3CCc4ccccc4C3)n2Cc2ccccc2)n(C)c1=O | -3.7% | -39.3% | 16.4µM* | 0.4% | -4.2% | -4.4%
Cn1c(=NC(=O)C2CCCCC2)sc2cc([N+](=O)[O-])ccc21 | 12.8% | / | 15.0% | -6.2% | ? | 19.4%
Cc1nc(N/N=C/c2ccc(O)cc2)c2cnn(-c3ccccc3)c2n1 | -7.4% | 19.2% | -21.6% | ? | -3.7% | -0.8%
CC(C)CCOc1ccc(C(=O)N2CCN(c3ncccn3)CC2)cc1 | -2.9% | / | -15.8% | 1.9% | -4.0% | 0.5%
COc1ccccc1NC(=O)C(=O)Nc1ccc2c(c1)N(C(=O)C1CC1)CCC2 | 21.5% | / | -15.4% | -5.9% | 25.7% | 28.7%
CCOc1cccc2cc(-c3csc(NC(=O)CCC(=O)NCCCN4CCC(C)CC4)n3)c(=O)oc12 | 10.3µM* | 8.91µM* | ? | 16.9µM* | 3.98µM* | 27.0%
CCc1c(C)sc(NC(=O)c2ccco2)c1C#N | ? | / | ? | 16.9µM* | 3.55µM* | ?
O=C(COC(=O)c1ccc(Cl)c(S(=O)(=O)NCc2ccccc2)c1)NCC1CCCO1 (stereo unspecified) | -1.2% | 5.8% | 10.6% | -3.1% | -0.9% | 0.0%
COc1cccc(/C=N/NC(=O)CNC(=O)c2cccs2)c1O | 16.3% | / | ? | 21.3µM* | -8.2% | 1.2%
Cn1cnc2cc(NC(=O)c3ccco3)ccc21 | 7.31µM* | 7.08µM* | ? | 19µM* | ? | 2.82µM*
Cc1c(/C=C/C(=O)c2ccc(C(C)C)cc2)cnn1C | ? | -15.5% | ? | 1.9µM* | ? | 11.0%
Nc1ncnc2c1ncn2[C@@H]1O[C@H](CNS(=O)(=O)CCCCl)[C@@H](O)[C@H]1O | 5.1% | / | 9.4% | / | / | /
COc1ccc(Cc2nnc(NC(=O)c3ccc(OC)c(OC)c3)s2)cc1 | -0.1% | / | -17.7% | -0.4% | -2.4% | -9.5%
Cc1cc(C)n2nc(SCCOc3ccccc3F)nc2n1 | ? | 13.7% | ? | -11.8% | ? | 20.1%
O=C(COC(=O)c1c2c(nc3ccccc13)/C(=C\c1cccs1)CCC2)Nc1ccccc1 | -13.4% | -54.5% | 14.6µM* | 3.0% | -33.4% | -30.7%
CC(=O)c1c(C)[nH]c(C(=O)OCC(=O)N2CCc3ccccc32)c1C | 5.7% | / | ? | -17.7% | ? | 3.98µM*
CCOc1cc(/C=C2\COc3ccccc3C2=O)cc(Br)c1OCC(=O)N(C)C | -10.4% | / | ? | ? | 2.6% | -15.6%
Cc1ccc(/C=N/n2c(C)nnc2C)o1 | 0.5% | 6.6% | ? | 0.6% | -4.9% | -1.1%
Cc1cc([N+](=O)[O-])ccc1NC(=O)/C=C/c1cccs1 | 21.8% | 15.8µM* | 1.4% | ? | ? | ?
CCOc1ccc(C2C=C(c3ccccc3)Nc3nnnn32)cc1 (stereo unspecified) | ? | 13.7% | ? | -0.3% | 1.58µM* | 2.82µM*

Screens as filed in PubChem.
